Measurements reported in PubChem BioAssay (NCI).
This is part of a sample that, as a whole, favours compounds with a hit. Of some 79,000 tested, about 15% had one in any assay. Calls of active or inactive are those of the source. Rule as the data show it: active = growth inhibition above about 70%; inactive = the rest.

Experiments:
[1] = NCI Yeast Anticancer Drug Screen. Data for the rad52 strain (AID 147);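 also: 0% = growth of vehicle-treated control cultures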; conditions: S. cerevisiae rad52 mutant growth inhibition, active compounds read high
Summary of the method: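 Screen used a yeast mutant impaired in DNA repair. After compound exposure, growth was measured. Values reflect inhibition compared with vehicle-treated cells.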

[2] = NCI Yeast Anticancer Drug Screen. Data for the wt1 strain (AID 149);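 also: 0% = growth of vehicle-treated wt1 cultures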; conditions: S. cerevisiae wt1 strain (SPY 50644) growth inhibition, active compounds read high
Summary of the method: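 The wt1 strain was treated with compounds, and growth was compared with vehicle-treated cultures to give inhibition.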

[3] = NCI Yeast Anticancer Drug Screen. Data for the rad50EPP+ strain (AID 151);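 also: 0% = growth of vehicle-treated control cultures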; conditions: S. cerevisiae rad50 mutant strain, active compounds read high
Summary of the method: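 Exposing the rad50EPP+ strain to each compound, growth was compared with vehicle-only cultures to give inhibition.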

[4] = NCI Yeast Anticancer Drug Screen. Data for the mgt1 strain (AID 153); conditions: S. cerevisiae mgt1 mutant growth inhibition, active compounds read high
Summary of the method: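 Genetically defined yeast (mgt1) treated with compound; inhibition of growth expressed against vehicle-treated controls.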

[5] = NCI Yeast Anticancer Drug Screen. Data for the rad50 strain (AID 155);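 also: 0% = growth of vehicle-only cultures of the same strain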; conditions: S. cerevisiae rad50 strain growth inhibition, active compounds read high
Summary of the method: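 Cells are treated with compound, grown, and their growth is then scored against vehicle-only cultures of the same repair-deficient yeast strain.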

[6] = NCI Yeast Anticancer Drug Screen. Data for the mec2-1 strain (AID 157); conditions: S. cerevisiae mec2-1 strain, active compounds read high
Summary of the method: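 Readout is yeast growth inhibition, normalised to vehicle-treated controls, in the mec2-1 strain exposed to compound.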

[7] = NCI Yeast Anticancer Drug Screen. Data for the rad14 strain (AID 159);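 also: 0% = growth of vehicle-treated control cultures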; conditions: S. cerevisiae rad14 strain growth inhibition, active compounds read high
Summary of the method: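 Readout: yeast growth inhibition, referenced to vehicle-only cultures. Strain bears a defined alteration in DNA damage repair.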

[8] = NCI Yeast Anticancer Drug Screen. Data for the sgs1 mgt1 strain (AID 161);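 also: 0% = growth of cultures given vehicle only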; conditions: S. cerevisiae sgs1 mgt1 strain, active compounds read high
Summary of the method: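 Compounds are added to genetically altered yeast, and growth is compared with cultures given vehicle alone to give percent inhibition.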

[9] = NCI Yeast Anticancer Drug Screen. Data for the CLN2oe strain (AID 163);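 also: 0% = growth of vehicle-only control cultures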; conditions: S. cerevisiae CLN2oe strain, active compounds read high
Summary of the method: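 Values reflect how much compound exposure reduced yeast growth, referenced to vehicle-exposed cells. Assay organism is a strain with a defined genetic change affecting cell-cycle control.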

[10] = NCI Yeast Anticancer Drug Screen. Data for the cln2 rad14 strain (AID 165);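 also: 0% = growth equal to vehicle treated cultures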; conditions: S. cerevisiae cln2 rad14 strain, active compounds read high
Summary of the method: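 Relative to vehicle controls, growth inhibition of compound-treated cln2 rad14 yeast was recorded.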

[11] = NCI Yeast Anticancer Drug Screen. Data for the bub3 strain (AID 167); conditions: S. cerevisiae bub3 mutant strain, active compounds read high
Summary of the method: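 Part of a panel of yeast mutants defective in DNA damage repair or cell cycle regulation. Each strain is grown with compound, and inhibition is calculated relative to solvent-treated cultures.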

[12] = NCI Yeast Anticancer Drug Screen. Data for the wt2 strain (AID 169);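 also: 0% = growth of vehicle-treated yeast cultures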; conditions: S. cerevisiae wt2 strain growth inhibition, active compounds read high
Summary of the method: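 Values express reduction in yeast growth under compound treatment, referenced to vehicle-treated cells.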

[13] = NCI Yeast Anticancer Drug Screen. Data for the mlh1 strain (AID 171);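 also: 0% = growth of vehicle-treated control cultures of the same strain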; conditions: S. cerevisiae mlh1 strain growth inhibition, active compounds read high
Summary of the method: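 Steps: expose the defined-mutant yeast strain to compound; expose a parallel culture to vehicle; measure growth; express compound effect as inhibition relative to the vehicle culture.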

[14] = NCI Yeast Anticancer Drug Screen. Data for the mlh1 rad18 strain (AID 175); conditions: S. cerevisiae mlh1 rad18 strain growth inhibition, active compounds read high
Summary of the method: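 Test agents were incubated with a yeast strain of defined genotype (DNA damage repair defect). Inhibition of growth was derived by comparison with vehicle-exposed cultures.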

[15] = NCI Yeast Anticancer Drug Screen. Data for the rad18 strain (AID 177); conditions: S. cerevisiae rad18 mutant growth inhibition, active compounds read high
Summary of the method: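 A genetically defined yeast mutant impaired in DNA damage repair was treated with test compounds, then its growth was measured against cultures receiving vehicle alone.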

[16] = at 5.0 µM (retest, dose inferred, filed as 0.5)
[17] = at 50.0 µM (retest, dose inferred, filed as 5.0)

Measured: growth inhibition

Cc1ccc(S(=O)(=O)N/N=C/C(Br)=C(/Br)C(=O)O)cc1
inactive: [1]; at 1.2 µM 31% | [1]; at 3.7 µM 59% | [2]; at 1.2 µM 29% | [2]; at 3.7 µM 28% | [2]; at 11.0 µM 43% | [2]; at 100.0 µM 41% | [3]; at 1.2 µM 28% | [3]; at 3.7 µM 46% | [4]; at 1.2 µM 35% | [4]; at 3.7 µM 48% | [5]; at 1.2 µM 41% | [5]; at 3.7 µM 61% | [5]; [16] 38% | [5]; at 50.0 µM 57.8% | [6]; at 1.2 µM 20% | [6]; at 3.7 µM 35% | [6]; [16] -11% | [6]; at 11.0 µM 57% | [6]; [17] 10% | [6]; at 50.0 µM 43.8% | [7]; at 1.2 µM 14% | [7]; at 3.7 µM 28% | [7]; at 11.0 µM 50% | [8]; [16] 1% | [8]; [17] 43% | [8]; at 50.0 µM 62.8% | [9]; at 1.2 µM 3% | [9]; at 3.7 µM 8% | [9]; at 11.0 µM 21% | [9]; at 33.0 µM 54% | [9]; at 100.0 µM 43% | [10]; [16] 24% | [10]; [17] 42% | [10]; at 50.0 µM 25.2% | [11]; at 1.2 µM -5% | [11]; at 3.7 µM 1% | [11]; [16] -27% | [11]; at 11.0 µM 49% | [11]; [17] 37% | [11]; at 50.0 µM 64.2% | [12]; at 1.2 µM -3% | [12]; at 3.7 µM 10% | [12]; at 11.0 µM 48% | [13]; at 1.2 µM 35% | [13]; at 3.7 µM 48% | [14]; [16] 25% | [14]; [17] 69% | [15]; at 1.2 µM 24% | [15]; at 3.7 µM 36% | [15]; at 11.0 µM 64%
active: [1]; at 11.0 µM 86% | [1]; at 33.0 µM 95% | [1]; at 100.0 µM 89% | [2]; at 33.0 µM 91% | [3]; at 11.0 µM 80% | [3]; at 33.0 µM 96% | [3]; at 100.0 µM 82% | [4]; at 11.0 µM 79% | [4]; at 33.0 µM 98% | [4]; at 100.0 µM 89% | [5]; at 11.0 µM 86% | [5]; at 33.0 µM 97% | [5]; [17] 79% | [5]; at 100.0 µM 95% | [6]; at 33.0 µM 96% | [6]; at 100.0 µM 70% | [7]; at 33.0 µM 97% | [7]; at 100.0 µM 95% | [11]; at 33.0 µM 93% | [11]; at 100.0 µM 82% | [12]; at 33.0 µM 99% | [12]; at 100.0 µM 98% | [13]; at 11.0 µM 79% | [13]; at 33.0 µM 98% | [13]; at 100.0 µM 89% | [14]; at 50.0 µM 91.9% | [15]; at 33.0 µM 95% | [15]; at 100.0 µM 86%
